This is a sample that favours compounds with a hit; in the whole collection about 19% have one here.
HT1080 IDH1KD tx – toxicity to HT-1080 IDH1 knockdown cells (counter line); HT-1080 IDH1 knockdown viability, ATP luminescence, 48 h; Potency, µM (titrated, usually from 46.1 µM), inactives show at the highest dose activity, negative = toxicity, most hits filed as cytotoxic; actives 2% (n = 360,000);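 further: potency means the concentration at half of the fitted maximal effect; 0% = DMSO wells and -100% = cell-free medium wells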
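Viability of IDH1-knockdown HT-1080 fibrosarcoma cells was assessed by CellTiter-Glo after 48 h at 37 °C with titrated compound; concentration-effect curves were classified by fit quality and response size.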
HT1080NT lethal – kills 2HG-producing HT-1080-NT fibrosarcoma cells | HT-1080-NT fibrosarcoma viability, CellTiter-Glo ATP luminescence, 48 h | Potency, µM (top dose mostly 46.1 µM), inactives show at the highest dose activity, negative = less viability, most hits filed as cytotoxic | actives 1.6% (n = 360,000) | AID 686970;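 further: NT is the 2HG producing partner of a matched IDH1 knockdown line; potency means the concentration at half of the fitted maximal effect; 0% = DMSO-treated cells and -100% = media-only wells without cells; nearly all actives have a fitted effect of over 55% in size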
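Viability by CellTiter-Glo luminescence after 48 h compound exposure at 37C of HT-1080-NT cells (750/well, RPMI, 5% FBS). % activity scaled between DMSO wells and medium-only wells, then curve-fitted and categorized by curve class.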
DT40 TDP1 no CPT – qHTS for Inhibitors of human tyrosyl-DNA phosphodiesterase 1 (TDP1): qHTS in cells in absence of CPT | DT40 Tdp1-/- hTDP1 cells, no CPT, ATP luminescence, 48 h | Potency, µM (series often up to 46.2 µM), inactives show at the highest dose activity change, negative = growth inhibition, hits mostly inhibitors | actives 15% (n = 420,000) | AID 686978, 2013; further: potency means the concentration at half of the fitted maximal effect; nearly all actives have a fitted effect of over 55% in size
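Seeded 400 DT40-hTDP1 cells/well (vehicle DMSO, no 20 nM CPT); pinned compounds; ≥48 hr at 37 °C; CellTiter-Glo luminescence as viability measure.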
uPA surface inh – blocks generation of uPA at the cell surface; cell surface uPA generation assay, qHTS; AID 540303; Potency, µM (highest dose often 38.3 µM), without a hit: top-dose activity change, negative = inhibition, most hits filed as inhibitors; actives 0.31% (n = 330,000); active means well fitted inhibition curve with a large enough effect; inconclusive means small, poorly fitted or top-dose-only effect; inactive means no such curve, though single readings can be large or run the other way; tested in mouse RAW 264.7 cells; further: potency means the concentration at half of the fitted maximal effect; nearly all actives have a fitted effect of over 55% in size
TDP1 cell CPT – DT40-hTDP1 cell growth loss with CPT. AID 686979. chicken DT40 Tdp1-/-;hTDP1 cells + 20 nM CPT, ATP luminescence, 48 h. actives 12% (n = 420,000). Potency, µM (titrated, usually from 46.2 µM), for inactives: at the top dose activity change, negative = growth inhibition, actives largely listed as inhibitors; further: potency means the concentration at half of the fitted maximal effect; nearly all actives have a fitted effect of over 55% in size
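Cell growth measured by CellTiter-Glo luminescence after a minimum 48 h, 37 C compound exposure with 20 nM CPT in Tdp1-knockout DT40 cells stably expressing hTDP1, seeded 400/well; qHTS titration format.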
IL-1B inflam inh – inflammasome signaling inhibition, IL-1 beta readout. THP-1 LPS/ATP IL-1B secretion, AlphaLISA, 16 h; stronger effect = lower value. activity change, % at 57.5 µM. actives 4.7% (n = 360,000); in the data active means activity change below about -50%; inconclusive means mostly about -30% to -49%
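THP-1 cells pretreated 1 hr with compounds (up to 57.5 uM final), then stimulated with LPS (250 ng/mL final) plus ATP (1.25 mM final); secreted IL-1B measured by AlphaLISA after 16 hr, decreased signal indicating inhibition.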
* marks the source's active call; other numbers are inactive results; [ ] = remark or other dose. Unless noted, the call rests on the fitted dose curve; in most records, active means well fitted curve in the direction sought with a large enough effect; inconclusive means small, poorly fitted or top-dose-only effect, or another doubt; inactive means no such curve, though single readings can be large; an effect the other way counts as inactive or inconclusive. Unless noted, on the % scale 0 is the no-effect control and ±100 the full control effect.

`CC(=C/C(=O)O)/C=C/c1ccco1` gave HT1080 IDH1KD tx inconclusive, HT1080NT lethal inconclusive, DT40 TDP1 no CPT 7.3µM*, uPA surface inh -18%, TDP1 cell CPT 6.5µM* and IL-1B inflam inh -19.
For CNS(=O)(=O)c1cn(CC(=O)N2CCN(c3ccc(C)cc3C)CC2)cc1S(=O)(=O)NC the results were DT40 TDP1 no CPT -29% and TDP1 cell CPT -14%.
`CC(=O)OC1CCC2C3CCC4=CC(=O)CCC4(C)C3CCC2(C)[C@]1(C)O` (stereo partly drawn) gave uPA surface inh -3%.
O=C(CSc1nc2ccccc2n1Cc1ccccc1)NCc1ccccc1 was read as DT40 TDP1 no CPT 23µM* and TDP1 cell CPT -24%.
Screening O=C(COc1cccc(NC(=O)c2ccco2)c1)c1ccc(F)cc1 returned HT1080 IDH1KD tx -9%, HT1080NT lethal -8%, DT40 TDP1 no CPT 21µM*, uPA surface inh -2%, TDP1 cell CPT inconclusive and IL-1B inflam inh 0.
COc1ccc(-c2noc(N3CCC(C(=O)NCCCN4CC(C)CC(C)C4)CC3)n2)cc1 (stereo not drawn) was read as HT1080 IDH1KD tx 29%, HT1080NT lethal -7%, DT40 TDP1 no CPT inconclusive, uPA surface inh inconclusive, TDP1 cell CPT 3.7µM* and IL-1B inflam inh -13.
Screening CC(OC(=O)c1ccccn1)C(=O)Nc1nc(-c2ccc(F)c(F)c2)cs1 (stereo not drawn) returned HT1080 IDH1KD tx 6%, HT1080NT lethal 4%, DT40 TDP1 no CPT 23µM*, uPA surface inh 2%, TDP1 cell CPT 26µM* and IL-1B inflam inh inconclusive.
O=C1C2C3C=CC(C3)C2C(=O)N1/N=C/c1cn(Cc2ccccc2)c2ccccc12 (stereo not drawn) was read as HT1080 IDH1KD tx -14%, HT1080NT lethal -18%, DT40 TDP1 no CPT inconclusive, uPA surface inh -2%, TDP1 cell CPT 16µM* and IL-1B inflam inh 13.
CCC(C)n1c(=O)c2sccc2n2c(CCCC(=O)N3CCC(C(N)=O)CC3)nnc12 (stereo not drawn) was read as HT1080 IDH1KD tx -1%, HT1080NT lethal -8%, DT40 TDP1 no CPT -2%, uPA surface inh -7%, TDP1 cell CPT -1% and IL-1B inflam inh 0.
CN(C)c1ccc(-c2c(-c3ccc4c(c3)OCO4)noc2-c2ccsc2)cn1 was read as HT1080 IDH1KD tx -2%, HT1080NT lethal 0%, DT40 TDP1 no CPT inconclusive, uPA surface inh -24%, TDP1 cell CPT inconclusive and IL-1B inflam inh -9.
For CCOc1ccc(-n2c(=O)c3c(C)c(C)sc3n(Cc3ccc(C(C)(C)C)cc3)c2=O)cc1 the results were DT40 TDP1 no CPT inconclusive and TDP1 cell CPT 21µM*.
Screening COc1ccc(-c2cc(C(=O)NCc3ccc(F)cc3)no2)cc1 returned DT40 TDP1 no CPT -17% and TDP1 cell CPT -14%.
CCOC(=O)c1c(C)oc2nc(C)nc(NCc3ccc(F)cc3)c12 was read as DT40 TDP1 no CPT 16µM* and TDP1 cell CPT inconclusive.
For O=C1[C@H]2[C@@H](c3ccc(C(F)(F)F)cc3)N[C@]3(CCCN(CC4CCCCC4)C3=O)[C@H]2C(=O)N1Cc1ccccc1 the results were HT1080 IDH1KD tx inconclusive, HT1080NT lethal inconclusive, DT40 TDP1 no CPT 23µM*, TDP1 cell CPT 23µM* and IL-1B inflam inh -29.
O=c1[nH]cc(CCCc2ccccc2)c(=O)[nH]1 was read as HT1080 IDH1KD tx 2%, HT1080NT lethal -2%, DT40 TDP1 no CPT -7%, TDP1 cell CPT 0% and IL-1B inflam inh 6.
`O=S(=O)(NCc1ccc(Cl)cc1)c1ccc2[nH]c3c(c2c1)CCCC3` gave DT40 TDP1 no CPT 5.8µM* and TDP1 cell CPT inconclusive.
For COc1ccccc1NC(=O)CN1CCN(c2ccccc2OC)CC1 the results were HT1080 IDH1KD tx 0%, HT1080NT lethal -5%, DT40 TDP1 no CPT inconclusive, uPA surface inh -7%, TDP1 cell CPT -25% and IL-1B inflam inh 4.
For CC(C)c1ccc(-c2c(C#N)c(N)nc(SCC(=O)N3CCCCC3)c2C#N)cc1 the results were HT1080 IDH1KD tx -3%, HT1080NT lethal -20%, DT40 TDP1 no CPT inconclusive, uPA surface inh 5%, TDP1 cell CPT 9.2µM* and IL-1B inflam inh 48.
CC1(C(=O)NS(=O)(=O)C2CC2)CCN(C(=O)c2ccccc2OC(F)(F)F)C1 (stereo not drawn) was read as HT1080 IDH1KD tx -4%, HT1080NT lethal -3%, DT40 TDP1 no CPT 0%, TDP1 cell CPT -4% and IL-1B inflam inh 4.
`COc1ccc(C(=O)NCCc2cc3ccc(C)c(C)c3[nH]c2=O)cc1OC` gave HT1080 IDH1KD tx 4%, HT1080NT lethal -1%, DT40 TDP1 no CPT inconclusive, uPA surface inh 19%, TDP1 cell CPT inconclusive and IL-1B inflam inh 1.
Screening CCOC(=O)c1ccc(NC(=O)C2=C(C)Nc3nc(SCc4ccc(Cl)cc4)nn3C2c2ccc(C)cc2)cc1 (stereo not drawn) returned DT40 TDP1 no CPT -3% and TDP1 cell CPT -15%.
For C=CCn1c(-c2sc3nc(C)cc(C)c3c2N)n[nH]c1=S the results were HT1080 IDH1KD tx 2%, HT1080NT lethal -4%, DT40 TDP1 no CPT inconclusive, uPA surface inh -1%, TDP1 cell CPT -19% and IL-1B inflam inh 16.
Screening Cc1nc(N2CCN(c3ccccn3)CC2)c2c(C)c(C(=O)Nc3ccc(F)cc3Cl)sc2n1 returned HT1080 IDH1KD tx 0%, HT1080NT lethal 0%, DT40 TDP1 no CPT 21µM*, uPA surface inh 11%, TDP1 cell CPT 23µM* and IL-1B inflam inh inconclusive.
O=C1CN(S(=O)(=O)c2ccc([N+](=O)[O-])cc2)CC(=O)N1 was read as HT1080 IDH1KD tx 18%, HT1080NT lethal 11%, DT40 TDP1 no CPT -12%, uPA surface inh 4%, TDP1 cell CPT -19% and IL-1B inflam inh 5.
